Rows were chosen to be rich in hits. Some 1.5% of all compounds tested hit in one or more screens of this group.
MbtI inh: MbtI salicylate synthase inhibitors, primary screen, biochemical, fluorescence intensity | 100,000 compounds, 0.89% hits | P9WFX0 | AID 493033, 2011 | purified MbtI enzyme, fluorescence intensity read-out | inhibition, % (no concentration beside the values); in the data active = inhibition mostly above about 56%, no sharp cut-off; inactive = mostly below about 77%
Mtb MenB inh: M. tuberculosis MenB inhibitors, primary screen, biochemical, absorbance; MenB enzyme assay, absorbance read-out; inhibition, % (concentration not given with the values); 100,000 compounds, 0.43% hits; AID 540299, 2011; in the data active = inhibition above about 21%, passing the limit was not always enough
AID504770: growth inhibition of E. coli YBA685, primary screen, V. cholerae RctB inhibitors | 130,000 compounds, 0.27% hits | z-score (concentration not given with the values) | E. coli YBA685 rctB-dependent plasmid, OD600 growth, 3 h; hits give low values; in the data active = z-score below about -2, passing the limit was not always enough
PV pol inh: poliovirus RdRp elongation inhibitors, primary screen, biochemical, fluorescence polarization, total intensity | poliovirus polymerase elongation; hits give low values | AID 588519, 2011 | % elongation, % (compound at 16.7 µg/mL) | Genome polyprotein (Poliovirus type 1 (strain Mahoney)), P03300 | 150,000 compounds, 0.66% hits; in the data active = % elongation below about 90%
Target sequence (P03300 1749-2209 limits assumed): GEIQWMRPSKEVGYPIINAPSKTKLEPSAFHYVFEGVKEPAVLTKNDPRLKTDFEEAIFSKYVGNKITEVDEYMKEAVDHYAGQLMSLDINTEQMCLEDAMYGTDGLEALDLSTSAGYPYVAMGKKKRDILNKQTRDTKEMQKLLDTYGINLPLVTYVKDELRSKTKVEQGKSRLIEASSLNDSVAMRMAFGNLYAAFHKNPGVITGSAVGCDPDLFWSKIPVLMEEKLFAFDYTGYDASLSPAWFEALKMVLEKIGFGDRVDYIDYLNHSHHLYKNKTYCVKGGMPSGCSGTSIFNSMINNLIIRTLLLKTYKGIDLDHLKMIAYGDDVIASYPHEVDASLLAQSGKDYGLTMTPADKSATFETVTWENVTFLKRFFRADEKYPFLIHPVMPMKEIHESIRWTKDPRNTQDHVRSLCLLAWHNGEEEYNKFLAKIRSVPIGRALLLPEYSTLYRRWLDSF
Active calls of the source: *; . = no result shown.

SMILES	MbtI inh	Mtb MenB inh	AID504770	PV pol inh
O=C(/C=C/c1cc(Cl)c2c(c1)OCCCO2)Nc1ccc(-n2cnnn2)cc1	-6	-33	-0.4	98
O=C(O)c1c(-c2ccccc2)c(-c2ccccc2)n[nH]c1=O	3	7	0.6	100
COc1ccc(NC(=O)c2cc3ccc(O)cc3oc2=Nc2ccc(C(=O)O)cc2)cc1	6	-89	0	107
O=c1[nH][nH]c(=S)n1CCc1ccccc1	68*	-13	-0.55	93
CSC1=NSC2=NC(=O)/C(=C\c3cccs3)C(=N)N12	100*	-61	-0.85	99
O=C1CC(c2nnc(Cc3cccc(Cl)c3)o2)CN1c1ccccc1 (configuration not stated)	.	.	.	103
O=C1C(Sc2ncn[nH]2)=C/C(=N/S(=O)(=O)c2ccc(Cl)cc2)c2ccccc21	95*	.	-0.45	.
CCC(C)(C)C(=O)Nc1nnc(COC)s1	10	33*	0.25	101
COc1cccc(NC(=S)N(C)c2ccc(O)cc2)c1	36	-38	-0.05	103
CCN1CCN(CC2CCCCC2)CC1	8	34*	1.5	100
Cc1ccc(N2CCN(C(=O)c3cnn(-c4ccc(C)c(C)c4)c3C3CCNCC3)CC2)c(C)c1	.	.	.	74*
CN(C)CCN(C(=O)c1ccco1)c1nc2cc3c(cc2s1)OCO3	-2	7	0.15	102
CC(C(=O)NC1CCCC1)N(c1ccc(F)cc1)S(C)(=O)=O (configuration not stated)	-21	-2	-0.95	103
Oc1[nH]c2c(Cl)cc(Cl)cc2c1N=C1N=c2ccccc2=N1	-28	.	-0.5	99
CCNc1nc(NCC)n2c(SCC(=O)Nc3ccc(CC)cc3)nnc2n1	87*	-68	-0.55	104
O=C(Nc1ccc(F)cc1)C(Sc1nnc(C2CC2)o1)c1ccccc1 (configuration not stated)	55*	-4	-0.4	96
Nc1ccc(S(=O)(=O)CCSS(=O)(=O)c2ccc(N)cc2)cc1	99*	7	-0.1	63*
NC(=O)CSc1nc2ccc(Cl)cc2[nH]1	5	-3	-0.5	105
CC(=O)Oc1c(O)ccc2c(C)cc(=O)oc12	-1	-6	-0.6	102
C=C(C)c1ccccc(=O)c1O	.	.	-5*	.
COC(=O)c1cc(NC(=S)NN2CCOCC2)cc(C(=O)OC)c1	4	45*	0.6	99
O=C1/C(=C\c2ccc(Br)o2)CC/C1=C/c1ccc(Br)o1	42	-38	0.55	43*
O=C(CCc1nc2sc3c(c2c(=O)[nH]1)CCCC3)N1CCCCC1	.	.	0.65	.
CCc1cccc(NC(=O)c2ccc(CN3C(=O)C(C)=C(c4ccc(OC)cc4)S3(=O)=O)cc2)c1	.	.	.	8.0*
CCOC(=O)C(C#N)=c1sc(=C(C#N)C(=O)OCC)s1	76*	-19	0.55	88*
SMILES	MbtI inh	Mtb MenB inh	AID504770	PV pol inh
COc1ccc(N=C2C(=O)Nc3ccc(Br)cc32)cc1	0	-3	-0.95	98
COc1cccc(-c2nnc(SCC(=O)NC3CCCCC3)o2)c1	.	.	.	88*
O=C(O)CCCc1nc2cc3ccccc3cc2[nH]1	90	-22	-0.25	102
CC1(C(=O)c2ccccc2)C2c3ccccc3OC(=O)C21C(=O)N1CCOCC1 (configuration not stated)	.	-15	-0.25	105
CCSc1nc(C(=O)O)cc(=O)[nH]1	.	.	0.7	.
COC(=O)Cn1c(C(=O)OC)cc2c1ccn2-c1ccc(F)cc1	89	8	0.1	101
Nc1cccc(C(=O)Nc2nccs2)c1	.	-18	-1.2	106
NC(=O)COC(=O)COc1ccc(OCc2ccccc2)cc1	-24	-1	-0.4	105
Clc1ccccc1C1SCC2Nc3ccccc3CN21 (configuration not stated)	-5	71*	-0.75	105
O=C(CSc1n[nH]c(Cc2ccccc2)n1)NC1CCCCC1	-9	-9	0.85	98
CC1(C)Cc2[nH]c(=S)c(C#N)cc2CO1	92	-85	1.1	101
CCc1cccc(CC)c1NC(=O)/C(C#N)=C/c1c(C)nn(-c2ccccc2)c1N1CCCC1	2	-9	2.1	108
CN1CCC(N(Cc2ccco2)C(=O)c2cc3sccc3n2Cc2ccccc2)CC1	8	-22	-0.7	102
COC(=O)c1ccc(NC(=O)C(C)Sc2nc3c(c(=O)[nH]2)CCCC3)cc1 (configuration not stated)	81*	-6	-0.6	102
N#CC1=C(S)NC(=O)CC1c1ccco1 (configuration not stated)	6	-39	-0.35	79*
O=S(=O)(Cc1noc(CSc2ccc(Cl)cc2)n1)c1ccccn1	.	.	0	.
COc1ccc(NC(=O)c2oc3ccccc3c2NC(=O)Cc2coc3c(C)c(C)ccc23)cc1	.	.	.	-10*
CCOc1ccccc1NC(=O)CS	83*	-140	1.1	98
Nc1cccc2cccc(C(=O)O)c12	-7	.	-0.8	89*
C=CCN1C(=O)/C(=C\c2ccc(O)c(OC)c2)C(=O)NC1=S	35	-72	-0.9	102
CSc1ncc2c(n1)-c1ccccc1N(Cc1ccccc1)S2(=O)=O	.	.	.	-15*
O=C(O)CSC1=NCCCN1	3	1	0.35	99
COc1ccc(C(=S)N2CCCCC2)cc1OC	82*	-37	0.05	98
COC(=O)c1cc(S(=O)(=O)/C=C/c2ccccc2)c(Cl)cc1Cl	-1	-32	-0.45	103
O=C1NC(=O)C(c2ccccc2)N1 (configuration not stated)	-3	-2	-1.1	106
SMILES	MbtI inh	Mtb MenB inh	AID504770	PV pol inh
Cc1nc(-c2ccc3c(c2)OCCO3)cs1	92*	-13	0.3	78*
Nc1nc(SC#CC(F)(F)F)ns1	51	-19	-4.9*	85*
CCOC(=O)c1sc(CN2CCN(c3cccc(Cl)c3)CC2)nc1C	.	.	1	.
O=C(CC(=O)C(F)(F)F)c1ccccc1	-7	-21	-1	105
CC(C)Cc1nn2c(=O)cc(COC(=O)c3ccc4c(c3)OCO4)nc2s1	.	.	.	73*
N#Cc1c(Cl)nc(N2CCOCC2)c(Cl)c1Cl	-9	-20	-0.1	104
COc1ccccc1OCC(=O)Nc1sc2c(c1C#N)CCCC2	.	-29	-0.4	106
CCc1cc(C(=O)O)c(NC(=O)c2ccc(Br)cc2)s1	46	.	0.55	101
CSc1ccc(C(=O)NC(=O)NCc2cccc(Cl)c2)s1	3	-14	0	100
O=c1[nH][nH]c(=S)n1C1Cc2ccccc2C1	67*	-1	-0.8	100

High-throughput results (PubChem)
